Measurements published in PubChem BioAssay AID624100 (ICCB-Longwood Screening Facility, Harvard Medical School, 2012).
This is one part of the list. A number with no mark means an inactive call. Activity calls are given as the source filed them.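 How the source made its calls: active means average inhibition over replicates above about 50%, so the earlier screening hit is confirmed (limit read from the data); inactive means the rest, counted as false positives.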

Molecular target: Ubiquitin carboxyl-terminal hydrolase isozyme L5 (Homo sapiens) (UniProt Q9Y5K5)
Sequence (Q9Y5K5 whole entry, looked up): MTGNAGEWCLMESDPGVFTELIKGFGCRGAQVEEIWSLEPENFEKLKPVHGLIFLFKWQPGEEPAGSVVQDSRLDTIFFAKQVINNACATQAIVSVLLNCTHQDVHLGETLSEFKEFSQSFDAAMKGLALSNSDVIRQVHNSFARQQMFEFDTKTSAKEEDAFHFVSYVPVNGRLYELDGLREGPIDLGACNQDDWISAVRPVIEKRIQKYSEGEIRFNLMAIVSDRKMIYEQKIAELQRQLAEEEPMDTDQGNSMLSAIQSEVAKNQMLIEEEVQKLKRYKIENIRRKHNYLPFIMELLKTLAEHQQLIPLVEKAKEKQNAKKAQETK
Test: retest of human UCH37 deubiquitinase inhibitors, confirmation, biochemical, Ub-AMC cleavage rate, fluorescence (AID 624100);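 further: based on cleavage rate fitted by regression over a 30 min kinetic read; 0% = proteasome plus Ub-AMC and 100% = Ub-AMC without proteasome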
Settings: Proteasome-bound UCH37, Ub-AMC cleavage fluorescence; at 20 µM; stronger effect = higher value

## CCCCCCCCCCCCn1ccc(=N)cc1
  inhibition: 40.2%

## COc1ccc(N2C(=O)/C(=C/c3ccco3)C(=O)NC2=S)cc1
  inhibition: 68.9% (active)
